# Shiga inhibitor – blocks Shiga toxin action in Vero cells; actives 9.2% (n = 290,000); Vero cells, Shiga toxin protein synthesis inhibition reporter; inhibition, % at 38.7 µM; in the data active = inhibition mostly above about 28%, no sharp cut-off; inactive = mostly below about 43%; also: 0% is about no effect
# Pf growth 96h – P. falciparum growth inhibition at 96 hour, primary screen for plastid delayed-death inhibitors. AID 504834. P. falciparum luciferase reporter growth, 96 h. actives 6.9% (n = 320,000). Potency, µM (top dose mostly 28.7 µM), without a hit: top-dose activity change, negative = inhibition, hits mostly inhibitors; also: potency is read from the fitted curve at half-maximal effect; % is scaled to controls: 0 for no effect and ±100 for the full control effect
#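 P. falciparum expressing integrated firefly luciferase, in erythrocytes at 2% hematocrit, 0.05% parasitemia, incubated with compounds 96 h at 37 C, 5% CO2. Growth inhibition read as loss of luminescence; two-generation exposure targets delayed-death apicoplast inhibitors.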
# CHX counter – counter-screen hit for Shiga toxin inhibitors, cycloheximide; actives 12% (n = 300,000); max response, %; cell reporter, cycloheximide protein synthesis inhibition counterscreen; in the data active = max response mostly above about 13%, no sharp cut-off; inactive = mostly below about 14%; also: read at 38.3 µM for the half of the compounds with a filed dose; 0% is about no effect
# Pf growth 48h – P. falciparum growth inhibition at 48 hours (one generation). actives 5.9% (n = 310,000). AID 504832. Potency, µM (series often up to 28.7 µM), inactives show at the highest dose activity change, negative = inhibition, hits mostly inhibitors. P. falciparum luciferase growth in erythrocytes, 48 h; also: potency is read from the fitted curve at half-maximal effect; % is scaled to controls: 0 for no effect and ±100 for the full control effect
#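 A one-generation exposure of luciferase-tagged malaria parasites in RPMI 1640/Albumax erythrocyte culture, 37 C and 5% CO2. Inhibition is inferred from decreased luminescence after adding detection reagent.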
# LmPK inh – blocks Leishmania mexicana pyruvate kinase activity | purified LmPK, Kinase-Glo ATP luminescence, 1 h | Potency, µM (series often up to 57.5 µM), for inactives: at the top dose activity change, negative = inhibition, most hits filed as inhibitors | actives 0.37% (n = 290,000); also: potency is read from the fitted curve at half-maximal effect; % is scaled to controls: 0 for no effect and ±100 for the full control effect
# Target sequence (Q27686 whole entry, looked up): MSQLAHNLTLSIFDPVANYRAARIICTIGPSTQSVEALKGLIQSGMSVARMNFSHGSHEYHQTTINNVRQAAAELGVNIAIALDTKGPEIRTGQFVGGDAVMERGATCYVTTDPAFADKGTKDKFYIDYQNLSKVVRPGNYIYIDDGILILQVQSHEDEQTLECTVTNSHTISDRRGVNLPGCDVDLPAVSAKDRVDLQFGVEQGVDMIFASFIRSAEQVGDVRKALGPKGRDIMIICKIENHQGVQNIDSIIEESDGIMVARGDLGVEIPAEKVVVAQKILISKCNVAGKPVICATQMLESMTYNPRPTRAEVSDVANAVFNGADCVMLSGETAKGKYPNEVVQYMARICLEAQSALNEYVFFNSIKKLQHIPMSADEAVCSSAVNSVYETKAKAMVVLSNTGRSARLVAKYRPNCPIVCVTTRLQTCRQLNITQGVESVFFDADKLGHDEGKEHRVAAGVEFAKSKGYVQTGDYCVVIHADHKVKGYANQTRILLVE
#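 Purified LmPK (0.1 nM) converted ADP (0.1 mM) to ATP with PEP (0.5 mM) in imidazole buffer pH 7.2 with KCl and MgCl2, 1 h at room temperature. ATP was read by Kinase-Glo luminescence; data normalized to uninhibited and no-enzyme controls.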
# The depositor's hits bear a star; ? = inconclusive; nt = no result shown. Rows were chosen to be rich in hits. Some 22% of all compounds tested hit in one or more screens of this group. Unless noted, calls follow the shape of the dose curve; as a rule, active = well fitted inhibition curve with a large enough effect; inconclusive = small, poorly fitted or top-dose-only effect, or another doubt; inactive = no such curve, though single readings can be large or run the other way.
SMILES,Shiga inhibitor,Pf growth 96h,CHX counter,Pf growth 48h,LmPK inh
O=C(CC1SC(=NCCc2ccccc2)N(/N=C/c2cccs2)C1=O)Nc1ccc(Cl)cc1 (stereo not drawn),20.8,?,12.9*,?,0.4%
CC1CC(C)CN(C(=O)C2CCCN(S(=O)(=O)c3cnc[nH]3)C2)C1 (stereo not drawn),1.0,18.5%,0.4,?,-5.6%
COc1ccc(-c2csc(N3CCN(c4cc5c(cc4Cl)nc(-c4ccncc4)n5CCOCCO)CC3)n2)cc1,-6.1,3.7µM*,-5.6,?,-4.1%
Oc1ccc(Cl)cc1/C=C/c1ccc2cccc(O)c2n1,61.2*,-4.9%,29.0*,?,1.0%
COc1ccc(NC(=O)C(C)N=C2NS(=O)(=O)c3ccccc32)cc1S(N)(=O)=O (stereo not drawn),nt,8.5%,nt,-4.5%,nt
CCCC1(C(=O)OCC)NC(c2ccco2)C2C(=O)N(C)C(=O)C21 (stereo not drawn),14.4,?,2.1,-4.7%,6.1%
O=C(NCC1CC1)c1ccc(Oc2cc(Cl)cc(Cl)c2)o1,3.3,9.28µM*,1.5,11.7µM*,-4.6%
CCCCNC(=O)c1ccc(Cn2c(=S)[nH]c3c([nH]c4ccc(OC)cc43)c2=O)cc1,-7.6,?,1.3,?,-1.1%
COc1ccc(NC(=O)C2CCCN2S(=O)(=O)c2cccc3nsnc23)c(OC)c1 (stereo not drawn),16.7,10.4µM*,12.5,?,7.0%
CCOC(=O)C=Nc1c(N)n(C)c(=O)n(C)c1=O,-4.4,-0.4%,-1.8,12.4%,-5.5%
Cc1ccccc1NC(=O)CSc1nc2c(c(=O)n(C)c(=O)n2C)n1C,-3.7,40.9%,-6.8,3.8%,-7.4%
O=c1[nH]c(C2CCCN(S(=O)(=O)c3cccc(F)c3)C2)nc2c1nnn2Cc1ccccc1 (stereo not drawn),-16.9,?,-2.5,7.38µM*,4.7%
O=C(O)c1ccc[nH]c1=S,-4.7,9.5%,-2.2,2.9%,-5.7%
CCCC(=O)Nc1ccc(-c2nc3cc(C)c(C)cc3o2)c(O)c1,52.4,12.7%,32.4*,55.0%,1.7%
CCN(CC1COc2ccccc2O1)C(=S)NCCCN(C)C (stereo not drawn),-4.0,10.4µM*,-4.6,90.8%,4.6%
COc1ccc(C#Cc2ccc3c(c2)c(=O)c2ccccc2n3C)cc1,3.6,?,1.2,0.0%,2.6%
Cc1ccc(S(=O)(=O)/N=C(\CCl)N2CCOCC2)cc1,1.2,?,-1.6,13.1µM*,-5.8%
CCOc1cc(/C=N/NS(=O)(=O)c2ccc(OC)cc2)ccc1OCCN1CCOCC1,1.7,5.22µM*,-2.0,0.1%,-1.1%
Cc1ccccc1C(=O)/C=C1/SCC(=O)N1C,34.9,49.5%,-2.5,13.7%,5.2%
c1ccc2sc(Nc3nc4cc5c(cc4s3)OCO5)nc2c1,116.7*,100.9%,119.4*,189.0%,-1.8%
CCOC(=O)N1CCN(C(=O)CSCC(=O)Nc2nc(-c3ccc(Cl)s3)cs2)CC1,-15.2,?,13.7*,?,-0.9%
NC(=O)c1ccc(NC(=O)COc2cccc3ccccc23)cc1,-13.1,3.6%,-2.2,25.9%,8.1%
CC(OC(=O)CN1C(=O)c2ccccc2C1=O)C(=O)NC1(C#N)CCCCC1 (stereo not drawn),nt,33.2%,nt,11.6%,nt
c1ccc(-c2nnc(CSc3nnc(-c4cccs4)o3)o2)cc1,-1.2,17.4%,1.6,5.1%,6.0%
CN(C)Cc1c(O)ccc2c1O/C(=C\C=C\c1ccccc1)C2=O,18.2,-7.6%,13.2*,1.65µM*,-1.4%
SMILES,Shiga inhibitor,Pf growth 96h,CHX counter,Pf growth 48h,LmPK inh
CCOc1ccccc1/C=C(/NC(=O)c1ccccc1)C(=O)NCC(=O)O,-10.9,0.0%,-0.7,0.5%,1.7%
CC(=O)c1c(C)nc(Nc2nc(C)c3cc(C)ccc3n2)nc1C,55.5*,11.3%,18.1,4.1%,8.2%
CC(=O)c1ccc(S(=O)(=O)Nc2cccc(-n3cnnn3)c2)cc1,-5.8,28.1%,-5.4,0.6%,0.9%
CCOc1ccccc1CNC(=O)c1ccc(NC(=O)C2=C(C)OCCS2)cc1,-7.1,6.57µM*,-7.1,?,-0.3%
CNS(=O)(=O)c1ccc(C(=O)NCC(=O)NC(C)c2cccs2)cc1 (stereo not drawn),nt,?,nt,-13.3%,nt
COc1ccc([C@H]2CC(=O)C=C(c3cc(C=O)ccc3OC)C2)cc1,nt,-7.8%,nt,?,nt
COC(=O)C1=C(C)N(c2ccccc2)C(=S)NC1c1ccccc1C(F)(F)F (stereo not drawn),-3.2,?,-0.8,10.4µM*,0.8%
COc1ccc(Cc2nnc(N/N=C/c3ccc(Br)cc3)[nH]c2=O)cc1OC,15.3,?,-2.2,1.1%,-1.0%
CC(SCc1ccccc1)C(=O)Nc1ccccc1F (stereo not drawn),3.3,0.928µM*,14.8,32.5%,-9.3%
Cc1cc([N+](=O)[O-])ccc1NC(=O)C(C)NC1CCCCC1 (stereo not drawn),-3.3,?,-1.1,1.1%,2.7%
Cc1cc(C)c(C(=O)COC(=O)c2cc([N+](=O)[O-])ccc2N2CCOCC2)cc1C,nt,?,nt,10.4µM*,nt
COC(=O)c1[nH]c(C)c(/C(O)=C2\C(=O)C(=O)N(CCN(C)C)C2c2ccco2)c1C (stereo not drawn),9.8,9.4%,-0.9,-18.4%,2.8%
CCOc1ccc(NCCC(O)c2ccc(F)cc2)cc1 (stereo not drawn),21.7,10.8%,23.3*,-0.8%,-2.5%
O=C(Nc1ccccc1F)C1COc2ccccc2O1 (stereo not drawn),43.2*,?,32.9*,7.5%,-1.7%
COc1cccc(Nc2nc(NCC3CCCO3)c3ccccc3n2)c1 (stereo not drawn),7.2,-106.7%,8.6,nt,-2.1%
Cc1cc(C)c2c(N)c(C(=O)Nc3c(C)n(C)n(-c4ccccc4)c3=O)sc2n1,-6.9,?,9.7,25.7%,2.4%
Cc1ccc(CNS(=O)(=O)/C=C/c2ccc3c(c2)OCO3)cc1,1.6,46.5%,7.7,17.1%,-0.7%
O=C(NCc1cccnc1)NC(=O)c1ccc(Cl)cc1,0.8,-5.1%,-1.3,3.5%,-8.2%
O=C(NCc1cnn(-c2ccccc2)c1)C1CCC(=O)N(C2CC2)C1 (stereo not drawn),-11.9,5.22µM*,-1.9,11.1%,-1.2%
c1ccc2c(-c3nc4ncccc4o3)cccc2c1,34.1,39.1%,20.0*,42.2%,3.2%
Cn1cccc1C(=O)NC(=O)COC(=O)c1cc(Cl)ccc1[N+](=O)[O-],7.3,31.3%,-1.6,50.9%,10.9%
O=S(=O)(/N=C(/NC(=S)Nc1ccccc1)c1ccccc1)c1ccc(Cl)cc1,100.7*,?,41.1*,171.8%,0.4%
CC1CCCC(C)N1CCCNC(=O)c1ccc2nc(N3CCCCC3)sc2c1 (stereo not drawn),58.8*,?,18.0*,?,-6.3%
COc1ccc(C(=O)NC2CCCc3ccccc32)cc1[N+](=O)[O-] (stereo not drawn),-4.0,?,-0.8,-12.7%,-4.5%
Nn1c(SCC(=O)Nc2ccc(F)cc2F)nnc1-c1cccnc1,41.5,?,25.4*,48.9%,-16.2%
Cc1ccc(N(C(=O)Cn2nnc(-c3ccc(F)cc3)n2)C(CC(C)C)C(=O)NCC2CCCO2)cc1 (stereo not drawn),-6.9,?,-1.6,13.1µM*,4.9%
COC(=O)c1cc(-c2ccccc2)sc1N,58.4*,166.1%,26.2*,nt,4.6%
CC(=O)c1c(C)[nH]c(C(=O)OCC(=O)Nc2cccc(S(=O)(=O)N(C)C)c2)c1C,-16.5,?,-4.9,?,0.5%
CC1(C)[C@H](C(=O)O[C@H](C#N)c2cccc(Oc3ccccc3)c2)[C@@H]1C=C(Br)Br,-13.3,nt,0.8,nt,nt

# Bioassay records deposited in PubChem by National Center for Advancing Translational Sciences (NCATS).
